Experimental data published in article PMC6212790, “How bacterial xenogeneic silencer rok distinguishes foreign from self DNA in its resident genome”.
Whole data set: some 33,000 sequences, median “e-score” near -0.037, cut for the highest 2% near 0.34. This excerpt belongs to a sample that is enriched for the highest values.

Biological target: T1, GST-Rok (full length) (Bacillus subtilis subsp. subtilis str. …, UniProt O34857 1-191)
T1 sequence: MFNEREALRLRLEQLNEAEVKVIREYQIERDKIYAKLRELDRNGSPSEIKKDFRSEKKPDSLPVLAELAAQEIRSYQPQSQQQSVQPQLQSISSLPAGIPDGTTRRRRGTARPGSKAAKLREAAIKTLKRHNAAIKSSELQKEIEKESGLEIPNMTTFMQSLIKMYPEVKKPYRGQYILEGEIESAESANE
Test: protein binding microarray; Rok is a gene silencer of Bacillus subtilis; high values mean tight binding
Settings: protein: recombinant; tags: GST (pTH5325, pDEST15-Magic modified); dsDNA, one strand shown
In short: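 Each has a 25-mer constant primer and a 35-mer variable part from a de Bruijn sequence of order 10, covering every non-palindromic 8-mer at least 32 times (palindromic 16). Preference for each 8-mer is given as a rank-based, unitless enrichment score (E-score). Its range runs from 0.5 (most favored) to −0.5 (most disfavored).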

| Sequence | binding signal [E-score] |
| --- | --- |
| ACAAATAA | 0.333 |
| AATTCAGA | 0.0748 |
| ATGATATA | 0.389 |
| AGCGGTAC | -0.166 |
| ACTAGAAC | 0.296 |
| AAAAACCG | -0.0149 |
| ACCTACCT | 0.271 |
| CGGGTACA | 0.154 |
| CAATAATA | 0.352 |
| CGTAGAAC | 0.0102 |
| ATTGTTTC | 0.228 |
| GCAATACA | 0.115 |
| ATAGAATC | 0.254 |
| AAGCAAGG | -0.19 |
| ACATAGTA | 0.306 |
| GCAGATAC | 0.0143 |
| AGATATCT | 0.399 |
| CTGCGCTA | -0.143 |
| GTATTAAA | 0.109 |
| CTATATAG | 0.402 |
| ATATAGTA | 0.456 |
| ATATAATC | 0.152 |
| GGACGCTA | 0.000145 |
| AATAACTG | 0.195 |
| AGTTAGGG | -0.0305 |
| CAACTGTG | -0.0366 |

| Sequence | binding signal [E-score] |
| --- | --- |
| CGCCAGTA | -0.111 |
| ATTTACAC | 0.23 |
| GTGCCAAA | -0.127 |
| AACTAAAT | 0.362 |
| GCGACTGA | 0.0748 |
| GTCATCTA | 0.113 |
| CTCTACAC | 0.0962 |
| TCGTAGAA | 0.131 |
| CCGAATAG | -0.00823 |
| CATTAGGC | -0.146 |
| GACAGAAC | -0.0014 |
| GGGTAATA | 0.234 |
| CAAATTAC | 0.356 |
| CCCATGTA | 0.12 |
| CATCGTAA | 0.169 |
| ACCGGCAT | -0.0275 |
| AGCTACTA | 0.291 |
| GATATCAA | 0.208 |
| GAGATATA | 0.157 |
| ATATTCTC | 0.277 |
| AAAATATC | 0.275 |
| ATTACCTC | 0.167 |
| AGGAGGAA | -0.159 |
| GCTACGTA | 0.298 |
| GAATCTCC | 0.00693 |
| ATCTATTG | 0.282 |

| Sequence | binding signal [E-score] |
| --- | --- |
| GAACTAGC | 0.176 |
| AGTAAATC | 0.262 |
| GCGAGAAA | -0.035 |
| GGAAACAA | 0.207 |
| CATTATAC | 0.265 |
| ATGGTATC | 0.165 |
| AGTTCGTC | 0.0184 |
| GGAAACGA | -0.156 |
| AGCACATG | -0.117 |
| CGGTAAAA | 0.278 |
| AAATCTAC | 0.398 |
| TCATTCAA | -0.111 |
| CGTATGGA | 0.128 |
| CACATATG | 0.266 |
| TCTAGAAA | 0.222 |
| ACTCCTAT | 0.122 |
| AATTATAT | 0.407 |
| ACATATGG | 0.168 |
| TAAAGCCA | -0.0305 |
| GATAGTGA | 0.162 |
| AAAATACC | 0.373 |
| TTATTAAA | 0.168 |
| TAATAATA | 0.395 |
| CTTATAGA | 0.112 |
| GTATTTGA | 0.0869 |
| AACTACCT | 0.416 |

| Sequence | binding signal [E-score] |
| --- | --- |
| ACCGAGCA | -0.0882 |
| AATATACA | 0.388 |
| CTGTACAA | 0.0838 |
| AAATACAT | 0.348 |
| AATCTAAT | 0.263 |
| CGCCCTTA | -0.158 |
| ATACAATA | 0.359 |
| AAGCCGAA | 0.00167 |
| AGCGTACT | 0.0975 |
| ATACTAAA | 0.391 |
| CATAGCTA | 0.306 |
| AGTGGGCA | -0.0765 |
| CGTGCGAG | -0.181 |
| GATACTAA | 0.307 |
| ACTAATCG | 0.0113 |
| CTACATAG | 0.153 |
| GAAGAAGA | -0.113 |
| CTACGGTA | 0.175 |
| TGATTCAA | -0.164 |
| GCTGTAAA | 0.151 |
| AATAAATG | 0.295 |
| GTCAGTAA | 0.00175 |
| ACACTACG | -0.0357 |
| ATTATGTA | 0.358 |
| ATTCTATC | 0.348 |
| AGCGACAG | -0.152 |

| Sequence | binding signal [E-score] |
| --- | --- |
| ACTTCGGA | -0.0792 |
| ACCTTCTG | -0.0843 |
| ACATAAGT | 0.127 |
| CCTAATTC | 0.0288 |
| ACCGGCCG | -0.0951 |
| AAATTACC | 0.347 |
| AAATTTAG | 0.163 |
| ATACGGTG | 0.0458 |
| AGTCAGCC | -0.00495 |
| GCTTTTTA | 0.157 |
| AATATTCG | 0.255 |
| AATTTAAG | 0.18 |
| GATACTAC | 0.278 |
| GATATTAC | 0.364 |
| CTAAACTA | 0.336 |
| GCTCTACA | -0.114 |
| AGCTACAA | 0.205 |
| CGATACTA | 0.328 |
| ATAGTAGA | 0.346 |
| ATTTTTAC | 0.335 |
| ACTATCAA | 0.337 |
| ATTCTATA | 0.247 |
| CGATATAC | 0.239 |
| GCTACTAC | 0.198 |
| GCGTATCA | 0.0845 |
| ATAATTAA | 0.29 |

| Sequence | binding signal [E-score] |
| --- | --- |
| TATAATAA | 0.33 |
| ACTACTGG | 0.224 |
| CATATTAC | 0.289 |
| AAATGTAA | 0.389 |
| CTAAGGCC | -0.158 |
| TAGTCTGA | 0.148 |
| CGTAGGCC | -0.17 |
| AATAAGAA | 0.209 |
| TAAATCGA | 0.0795 |
| AACATATA | 0.257 |
| AAAAAGCT | -0.0996 |
| CGATAGTA | 0.384 |
| ACTTGCCG | -0.0504 |
| TAGCTATA | 0.346 |
| CACTACGA | 0.174 |
| ATTTATTG | 0.348 |
| ACTATTGC | 0.401 |
| ACTTACAT | 0.349 |
| ACGGTACG | -0.0886 |
| TAACTAGA | 0.224 |
| AATTACCC | 0.215 |
| AAATACAG | 0.264 |
| GTAAAATA | 0.328 |
| GTGTAGAA | 0.292 |
| TTATACAA | 0.294 |
| TATATTAA | 0.364 |

| Sequence | binding signal [E-score] |
| --- | --- |
| CATGCGGC | -0.125 |
| TAATTTCA | 0.273 |
| GTCTACAC | -0.0482 |
| AATACTAC | 0.419 |
| CCAAACTA | 0.364 |
| ACATGCTA | 0.365 |
| ATACCTAC | 0.351 |
| CACTTTAG | -0.146 |
| AATCTAGT | 0.377 |
| GTAATGAA | -0.0724 |
| ATTCGAAG | 0.09 |
| ACACTACA | 0.276 |
| AGCCTTAG | -0.181 |
| AGTGAAGA | -0.00169 |
| TACATCTA | 0.382 |
| ACATCGGA | 0.06 |
| AACTAATG | 0.339 |
| CAAATACC | 0.126 |
| AAGTATAG | 0.127 |
| AAATGTAT | 0.281 |
